From publication PMC7862700, “An all-to-all approach to the identification of sequence-specific readers for epigenetic DNA modifications on cytosine”

How the values were obtained:
Assay in all cases: DAPPL (digital affinity profiling via proximity ligation, sequencing); 10 mM Tris-HCl pH 7.5, 50 mM NaCl, 1 mM DTT, 4% glycerol, room temperature, 30 min; GST-TFs on glutathione beads, 16-mer random dsDNA library, 0.1% formaldehyde crosslink after washing; high values mean tight binding
FLI1 = target: T1, FLI1 (Homo sapiens, UniProt Q01543 1-452); settings: protein: recombinant; tags: N-terminal GST; dsDNA, one strand shown
T1 sequence: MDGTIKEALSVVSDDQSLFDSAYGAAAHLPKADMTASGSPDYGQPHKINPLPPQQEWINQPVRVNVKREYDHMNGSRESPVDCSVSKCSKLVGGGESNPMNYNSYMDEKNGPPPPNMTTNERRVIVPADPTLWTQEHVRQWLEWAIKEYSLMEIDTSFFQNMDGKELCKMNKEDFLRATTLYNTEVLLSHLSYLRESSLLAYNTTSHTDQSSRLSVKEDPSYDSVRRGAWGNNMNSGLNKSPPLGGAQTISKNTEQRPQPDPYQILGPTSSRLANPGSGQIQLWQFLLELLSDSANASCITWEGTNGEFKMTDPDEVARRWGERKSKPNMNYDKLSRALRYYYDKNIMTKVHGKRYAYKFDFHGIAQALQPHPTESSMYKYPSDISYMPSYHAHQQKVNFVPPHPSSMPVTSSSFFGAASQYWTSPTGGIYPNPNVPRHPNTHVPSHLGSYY
In short: (§1)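 A tag-only sample was pooled with DNA-barcoded human transcription factors that had been expressed in yeast as GST fusions and captured on glutathione beads. The pools were incubated for 30 min at room temperature with 200 nmole of a random double-stranded 16-mer DNA library in Tris/NaCl/DTT/glycerol buffer, then washed, crosslinked with 0.1% formaldehyde, proximity-ligated (BsaI/T4 ligase, 1 h, 37 °C), PCR-amplified and sequenced on an Illumina NextSeq500. Binding signal is each hexamer's read frequency for a factor divided by its frequency for the tag-only sample.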

ELK1 = target: T2, ELK1 (Homo sapiens, UniProt P19419 1-428); settings: protein: recombinant; tags: N-terminal GST; dsDNA, one strand shown
T2 sequence: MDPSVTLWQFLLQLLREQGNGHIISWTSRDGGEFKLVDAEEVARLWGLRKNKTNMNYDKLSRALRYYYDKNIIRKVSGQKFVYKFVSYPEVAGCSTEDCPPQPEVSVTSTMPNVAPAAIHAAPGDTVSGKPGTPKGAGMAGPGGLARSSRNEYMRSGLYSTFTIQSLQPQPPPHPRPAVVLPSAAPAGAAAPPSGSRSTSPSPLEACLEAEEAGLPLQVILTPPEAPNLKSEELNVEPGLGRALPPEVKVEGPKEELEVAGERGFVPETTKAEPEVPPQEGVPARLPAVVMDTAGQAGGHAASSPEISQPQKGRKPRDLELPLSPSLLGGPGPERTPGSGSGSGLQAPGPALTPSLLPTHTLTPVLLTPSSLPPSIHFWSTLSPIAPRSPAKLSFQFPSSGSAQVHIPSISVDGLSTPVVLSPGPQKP
In short: as §1

GABPA = target: T3, GABPA (Homo sapiens, UniProt Q06546 1-454); settings: protein: recombinant; tags: N-terminal GST; dsDNA, one strand shown
T3 sequence: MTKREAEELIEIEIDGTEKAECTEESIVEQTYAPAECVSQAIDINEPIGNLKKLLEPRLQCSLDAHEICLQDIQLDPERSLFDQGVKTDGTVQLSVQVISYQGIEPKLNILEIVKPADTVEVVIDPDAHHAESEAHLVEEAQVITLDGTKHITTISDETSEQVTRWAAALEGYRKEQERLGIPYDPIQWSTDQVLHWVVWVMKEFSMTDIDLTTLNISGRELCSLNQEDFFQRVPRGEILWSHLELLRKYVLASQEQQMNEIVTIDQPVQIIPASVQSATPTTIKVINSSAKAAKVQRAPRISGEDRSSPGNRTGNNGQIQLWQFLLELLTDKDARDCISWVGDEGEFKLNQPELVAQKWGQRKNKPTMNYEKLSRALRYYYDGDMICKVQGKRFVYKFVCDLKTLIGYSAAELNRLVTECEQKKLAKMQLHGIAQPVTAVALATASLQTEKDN
In short: as §1

ERG = target: T4, ERG (Homo sapiens, UniProt P11308 1-479); settings: protein: recombinant; tags: N-terminal GST; dsDNA, one strand shown
T4 sequence: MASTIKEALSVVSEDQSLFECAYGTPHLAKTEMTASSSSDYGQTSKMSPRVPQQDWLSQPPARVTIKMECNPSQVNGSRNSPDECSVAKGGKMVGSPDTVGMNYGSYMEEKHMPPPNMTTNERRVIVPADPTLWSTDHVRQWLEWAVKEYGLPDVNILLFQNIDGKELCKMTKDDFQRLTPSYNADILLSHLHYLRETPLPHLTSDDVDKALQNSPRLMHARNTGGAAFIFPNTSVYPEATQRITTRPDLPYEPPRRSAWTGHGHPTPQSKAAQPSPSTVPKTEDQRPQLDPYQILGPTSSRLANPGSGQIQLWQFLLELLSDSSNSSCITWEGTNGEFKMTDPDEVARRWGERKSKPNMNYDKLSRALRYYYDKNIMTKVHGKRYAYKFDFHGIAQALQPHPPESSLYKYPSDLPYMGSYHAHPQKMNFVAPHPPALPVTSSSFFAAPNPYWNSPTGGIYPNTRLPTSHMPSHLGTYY
In short: as §1

ELF1 = ELF1 (Homo sapiens, UniProt P32519 1-619); settings: protein: recombinant; tags: N-terminal GST; dsDNA, one strand shown
In short: as §1

EHF = target: T5, EHF (Homo sapiens, UniProt Q9NZC4 1-300); settings: protein: recombinant; tags: N-terminal GST; dsDNA, one strand shown
T5 sequence: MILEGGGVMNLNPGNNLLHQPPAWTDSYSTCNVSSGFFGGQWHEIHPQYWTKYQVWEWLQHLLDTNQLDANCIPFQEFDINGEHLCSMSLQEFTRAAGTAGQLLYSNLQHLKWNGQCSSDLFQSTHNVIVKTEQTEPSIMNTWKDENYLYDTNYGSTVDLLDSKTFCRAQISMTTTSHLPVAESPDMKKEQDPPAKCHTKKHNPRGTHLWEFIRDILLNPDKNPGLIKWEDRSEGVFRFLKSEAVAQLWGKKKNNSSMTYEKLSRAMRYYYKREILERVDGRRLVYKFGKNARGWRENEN
In short: as §1

SPI1 = SPI1 (Homo sapiens, UniProt P17947 1-270); settings: protein: recombinant; tags: N-terminal GST; dsDNA, one strand shown
In short: as §1

SPIB = SPIB (Homo sapiens, UniProt Q01892 1-262); settings: protein: recombinant; tags: N-terminal GST; dsDNA, one strand shown
In short: as §1

ELK3 = target: T6, ELK3 (Homo sapiens, UniProt P41970 1-407); settings: protein: recombinant; tags: N-terminal GST; dsDNA, one strand shown
T6 sequence: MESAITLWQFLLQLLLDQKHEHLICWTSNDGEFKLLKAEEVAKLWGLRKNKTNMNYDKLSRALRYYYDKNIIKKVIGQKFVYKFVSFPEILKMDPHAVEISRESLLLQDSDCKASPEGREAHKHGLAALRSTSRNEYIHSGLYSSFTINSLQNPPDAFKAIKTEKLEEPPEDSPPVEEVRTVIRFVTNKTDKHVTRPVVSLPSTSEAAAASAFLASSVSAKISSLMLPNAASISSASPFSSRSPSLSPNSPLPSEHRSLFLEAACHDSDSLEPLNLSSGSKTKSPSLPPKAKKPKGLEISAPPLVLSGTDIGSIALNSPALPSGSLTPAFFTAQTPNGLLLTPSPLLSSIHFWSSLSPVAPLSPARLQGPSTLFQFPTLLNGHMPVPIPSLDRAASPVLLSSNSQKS
In short: as §1

FEV = target: T7, FEV (Homo sapiens, UniProt Q99581 1-238); settings: protein: recombinant; tags: N-terminal GST; dsDNA, one strand shown
T7 sequence: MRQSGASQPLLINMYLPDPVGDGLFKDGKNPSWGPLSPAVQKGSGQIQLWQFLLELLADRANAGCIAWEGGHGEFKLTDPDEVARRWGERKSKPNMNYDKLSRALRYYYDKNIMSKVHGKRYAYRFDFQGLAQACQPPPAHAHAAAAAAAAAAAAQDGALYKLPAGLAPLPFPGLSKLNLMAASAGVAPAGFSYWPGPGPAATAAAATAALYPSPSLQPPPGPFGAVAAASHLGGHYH
In short: as §1

ETV5 = ETV5 (Homo sapiens, UniProt P41161 1-510); settings: protein: recombinant; tags: N-terminal GST; dsDNA, one strand shown
In short: as §1

HSF1 = HSF1 (Homo sapiens, UniProt Q00613 1-529); settings: protein: recombinant; tags: N-terminal GST; chain copies: 3; dsDNA, one strand shown
In short: as §1

SPIC = target: T8, SPIC (Homo sapiens, UniProt Q8N5J4 1-248); settings: protein: recombinant; tags: N-terminal GST; dsDNA, one strand shown
T8 sequence: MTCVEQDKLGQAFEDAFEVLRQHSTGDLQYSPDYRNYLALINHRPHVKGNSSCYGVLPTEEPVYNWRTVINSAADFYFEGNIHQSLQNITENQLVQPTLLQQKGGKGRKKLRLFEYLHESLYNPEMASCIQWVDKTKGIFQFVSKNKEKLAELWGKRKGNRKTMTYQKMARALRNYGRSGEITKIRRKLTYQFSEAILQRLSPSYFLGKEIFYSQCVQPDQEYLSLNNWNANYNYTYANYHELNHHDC
In short: as §1

ELF4 = ELF4 (Homo sapiens, UniProt Q99607 1-663); settings: protein: recombinant; tags: N-terminal GST; dsDNA, one strand shown
In short: as §1

ELK4 = target: T9, ELK4 (Homo sapiens, UniProt P28324-2 1-405); settings: protein: recombinant; tags: N-terminal GST; dsDNA, one strand shown
T9 sequence: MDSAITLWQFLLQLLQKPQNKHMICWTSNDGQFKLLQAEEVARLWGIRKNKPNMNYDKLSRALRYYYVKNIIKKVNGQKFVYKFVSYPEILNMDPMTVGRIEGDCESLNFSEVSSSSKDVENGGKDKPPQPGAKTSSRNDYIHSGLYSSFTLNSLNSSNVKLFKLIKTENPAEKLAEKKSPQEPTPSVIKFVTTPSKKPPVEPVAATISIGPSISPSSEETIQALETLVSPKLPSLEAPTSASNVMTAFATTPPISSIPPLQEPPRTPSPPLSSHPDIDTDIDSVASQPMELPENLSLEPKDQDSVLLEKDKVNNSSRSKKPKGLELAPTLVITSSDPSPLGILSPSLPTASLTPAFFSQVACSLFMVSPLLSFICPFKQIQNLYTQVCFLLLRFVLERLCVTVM
In short: as §1

ETV2 = target: T10, ETV2 (Homo sapiens, UniProt O00321 1-342); settings: protein: recombinant; tags: N-terminal GST; dsDNA, one strand shown
T10 sequence: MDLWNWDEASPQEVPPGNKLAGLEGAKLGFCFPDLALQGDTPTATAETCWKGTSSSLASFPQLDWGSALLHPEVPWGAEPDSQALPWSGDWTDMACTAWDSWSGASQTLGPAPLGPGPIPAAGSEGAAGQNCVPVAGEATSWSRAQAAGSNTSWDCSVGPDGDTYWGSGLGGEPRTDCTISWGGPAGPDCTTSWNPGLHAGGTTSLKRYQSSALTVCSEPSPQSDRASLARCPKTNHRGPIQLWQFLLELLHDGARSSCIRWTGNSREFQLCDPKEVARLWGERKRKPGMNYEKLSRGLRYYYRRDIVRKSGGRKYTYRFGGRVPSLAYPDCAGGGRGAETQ
In short: as §1

ELF3 = target: T11, ELF3 (Homo sapiens, UniProt P78545 1-371); settings: protein: recombinant; tags: N-terminal GST; dsDNA, one strand shown
T11 sequence: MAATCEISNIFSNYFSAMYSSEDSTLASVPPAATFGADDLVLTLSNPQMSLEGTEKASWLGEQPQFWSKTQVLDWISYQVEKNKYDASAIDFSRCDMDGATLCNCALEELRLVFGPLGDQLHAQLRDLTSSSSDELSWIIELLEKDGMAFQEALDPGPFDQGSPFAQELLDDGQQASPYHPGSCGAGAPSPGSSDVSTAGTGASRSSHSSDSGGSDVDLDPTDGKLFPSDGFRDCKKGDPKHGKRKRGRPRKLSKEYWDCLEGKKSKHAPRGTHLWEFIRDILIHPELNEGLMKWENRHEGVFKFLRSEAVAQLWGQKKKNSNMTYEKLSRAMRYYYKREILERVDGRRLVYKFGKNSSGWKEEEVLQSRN
In short: as §1

CRX = CRX (Homo sapiens, UniProt O43186 1-299); settings: protein: recombinant; tags: N-terminal GST; dsDNA, one strand shown
In short: as §1

ETV1 = ETV1 (Homo sapiens, UniProt P50549 1-477); settings: protein: recombinant; tags: N-terminal GST; dsDNA, one strand shown
In short: as §1

Chain of CRX (O43186 whole entry): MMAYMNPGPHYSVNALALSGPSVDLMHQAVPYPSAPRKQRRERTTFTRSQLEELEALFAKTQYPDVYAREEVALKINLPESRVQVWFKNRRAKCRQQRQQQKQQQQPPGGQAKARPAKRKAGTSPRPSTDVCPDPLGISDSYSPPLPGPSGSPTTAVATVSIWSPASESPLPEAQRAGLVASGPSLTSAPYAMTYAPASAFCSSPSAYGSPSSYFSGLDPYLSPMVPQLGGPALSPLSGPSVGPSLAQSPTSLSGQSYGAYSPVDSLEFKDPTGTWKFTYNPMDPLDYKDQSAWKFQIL
Chain of SPIB (Q01892 whole entry): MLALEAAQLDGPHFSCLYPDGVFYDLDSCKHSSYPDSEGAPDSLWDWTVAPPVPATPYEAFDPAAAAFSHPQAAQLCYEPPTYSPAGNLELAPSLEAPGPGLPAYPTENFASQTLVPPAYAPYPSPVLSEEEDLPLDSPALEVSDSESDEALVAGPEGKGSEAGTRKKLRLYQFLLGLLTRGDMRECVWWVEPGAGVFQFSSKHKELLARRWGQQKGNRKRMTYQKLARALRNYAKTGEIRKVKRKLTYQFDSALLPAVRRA
Chain of HSF1 (Q00613 whole entry): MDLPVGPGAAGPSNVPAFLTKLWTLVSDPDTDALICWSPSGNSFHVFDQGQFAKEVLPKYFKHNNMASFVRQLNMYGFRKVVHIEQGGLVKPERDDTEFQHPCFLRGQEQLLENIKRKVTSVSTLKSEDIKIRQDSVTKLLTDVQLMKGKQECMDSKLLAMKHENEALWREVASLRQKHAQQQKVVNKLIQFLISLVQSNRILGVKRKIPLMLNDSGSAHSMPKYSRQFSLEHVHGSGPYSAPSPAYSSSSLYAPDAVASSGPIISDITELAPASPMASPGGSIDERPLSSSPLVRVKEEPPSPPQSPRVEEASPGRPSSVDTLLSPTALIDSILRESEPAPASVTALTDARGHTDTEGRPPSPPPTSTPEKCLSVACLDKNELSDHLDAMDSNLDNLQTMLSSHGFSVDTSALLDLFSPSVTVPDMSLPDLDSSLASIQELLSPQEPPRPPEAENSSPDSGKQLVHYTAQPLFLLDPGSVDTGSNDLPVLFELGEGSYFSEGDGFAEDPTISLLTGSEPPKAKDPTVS
Chain of ETV5 (P41161 whole entry): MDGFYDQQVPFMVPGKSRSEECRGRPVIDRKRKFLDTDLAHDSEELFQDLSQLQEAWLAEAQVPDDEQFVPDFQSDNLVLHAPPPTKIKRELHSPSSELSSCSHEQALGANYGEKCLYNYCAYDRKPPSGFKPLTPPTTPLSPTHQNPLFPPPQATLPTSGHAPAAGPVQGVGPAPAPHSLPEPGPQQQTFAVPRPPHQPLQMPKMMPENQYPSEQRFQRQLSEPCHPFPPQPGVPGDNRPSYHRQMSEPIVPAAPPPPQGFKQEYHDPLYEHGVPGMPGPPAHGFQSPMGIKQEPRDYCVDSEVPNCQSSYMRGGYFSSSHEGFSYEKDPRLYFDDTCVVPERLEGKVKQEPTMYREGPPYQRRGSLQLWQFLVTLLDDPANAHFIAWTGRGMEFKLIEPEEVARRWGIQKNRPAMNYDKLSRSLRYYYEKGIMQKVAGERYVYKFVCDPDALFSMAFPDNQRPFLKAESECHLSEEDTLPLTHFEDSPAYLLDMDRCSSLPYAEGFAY
Chain of ETV1 (P50549 whole entry): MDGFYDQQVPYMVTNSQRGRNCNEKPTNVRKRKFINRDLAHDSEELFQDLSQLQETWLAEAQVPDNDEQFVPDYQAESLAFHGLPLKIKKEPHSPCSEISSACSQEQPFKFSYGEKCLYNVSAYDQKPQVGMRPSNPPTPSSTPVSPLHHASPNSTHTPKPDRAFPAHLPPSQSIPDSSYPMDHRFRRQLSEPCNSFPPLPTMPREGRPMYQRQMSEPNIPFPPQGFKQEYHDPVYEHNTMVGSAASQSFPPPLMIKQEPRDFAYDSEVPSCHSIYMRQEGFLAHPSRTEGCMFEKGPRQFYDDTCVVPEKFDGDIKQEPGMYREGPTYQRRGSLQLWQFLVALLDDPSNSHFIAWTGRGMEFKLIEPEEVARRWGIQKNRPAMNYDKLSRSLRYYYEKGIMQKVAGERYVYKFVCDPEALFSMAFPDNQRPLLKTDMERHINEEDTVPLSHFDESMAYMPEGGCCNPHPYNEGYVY
Chain of ELF1 (P32519 whole entry): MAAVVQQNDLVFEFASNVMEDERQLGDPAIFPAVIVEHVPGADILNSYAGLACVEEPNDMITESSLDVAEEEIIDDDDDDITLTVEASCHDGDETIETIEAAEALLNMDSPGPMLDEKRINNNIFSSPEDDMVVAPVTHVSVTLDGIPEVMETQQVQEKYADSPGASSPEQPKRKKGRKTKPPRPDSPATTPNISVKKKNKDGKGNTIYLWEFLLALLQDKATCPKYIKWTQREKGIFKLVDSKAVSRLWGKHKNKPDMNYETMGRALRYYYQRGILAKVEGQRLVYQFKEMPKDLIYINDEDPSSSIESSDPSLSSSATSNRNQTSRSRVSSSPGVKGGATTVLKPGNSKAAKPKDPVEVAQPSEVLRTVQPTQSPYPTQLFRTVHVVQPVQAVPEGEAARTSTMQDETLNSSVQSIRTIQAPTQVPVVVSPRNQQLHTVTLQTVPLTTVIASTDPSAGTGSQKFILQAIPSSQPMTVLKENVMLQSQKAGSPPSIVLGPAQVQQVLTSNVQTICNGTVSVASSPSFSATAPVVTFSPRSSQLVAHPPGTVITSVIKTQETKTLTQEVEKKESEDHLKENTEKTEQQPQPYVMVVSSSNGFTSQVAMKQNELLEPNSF
Chain of ELF4 (Q99607 whole entry): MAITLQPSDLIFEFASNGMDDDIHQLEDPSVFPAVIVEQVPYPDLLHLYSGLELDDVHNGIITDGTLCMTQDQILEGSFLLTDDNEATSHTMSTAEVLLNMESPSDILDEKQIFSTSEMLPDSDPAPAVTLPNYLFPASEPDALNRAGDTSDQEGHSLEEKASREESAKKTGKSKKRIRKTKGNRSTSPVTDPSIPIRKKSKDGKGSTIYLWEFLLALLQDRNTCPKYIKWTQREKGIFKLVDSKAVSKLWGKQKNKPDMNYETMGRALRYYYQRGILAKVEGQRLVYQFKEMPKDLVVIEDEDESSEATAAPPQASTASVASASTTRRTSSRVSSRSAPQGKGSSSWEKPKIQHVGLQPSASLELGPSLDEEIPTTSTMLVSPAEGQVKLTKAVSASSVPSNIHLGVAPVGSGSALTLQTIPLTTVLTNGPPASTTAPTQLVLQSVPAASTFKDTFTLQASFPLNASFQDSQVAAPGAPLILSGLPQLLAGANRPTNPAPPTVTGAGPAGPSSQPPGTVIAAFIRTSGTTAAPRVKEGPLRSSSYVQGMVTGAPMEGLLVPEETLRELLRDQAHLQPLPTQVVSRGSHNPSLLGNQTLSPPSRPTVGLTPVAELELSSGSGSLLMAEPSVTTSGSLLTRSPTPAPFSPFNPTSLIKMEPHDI

In the case of TCTATA, the binding signal (FLI1) was 1.09 fold enrichment (6-mer frequency, TF over GST control), the binding signal (ELK1) was 1.13 fold enrichment (6-mer frequency, TF over GST control) and the binding signal (GABPA) was 1.11 fold enrichment (6-mer frequency, TF over GST control). For the same sequence, the binding signal (ERG) was 1.02 fold enrichment (6-mer frequency, TF over GST control), the binding signal (ELF1) was 1.26 fold enrichment (6-mer frequency, TF over GST control) and the binding signal (EHF) was 1.07 fold enrichment (6-mer frequency, TF over GST control). For the same sequence, the binding signal (SPI1) was 1.07 fold enrichment (6-mer frequency, TF over GST control), the binding signal (SPIB) was 1.15 fold enrichment (6-mer frequency, TF over GST control) and the binding signal (ELK3) was 1.17 fold enrichment (6-mer frequency, TF over GST control). For the same sequence, the binding signal (FEV) was 1.15 fold enrichment (6-mer frequency, TF over GST control), the binding signal (ETV5) was 1.17 fold enrichment (6-mer frequency, TF over GST control) and the binding signal (HSF1) was 1.4 fold enrichment (6-mer frequency, TF over GST control). The binding signal (SPIC) was 1.26 fold enrichment (6-mer frequency, TF over GST control), the binding signal (ELF4) was 1.23 fold enrichment (6-mer frequency, TF over GST control) and the binding signal (ELK4) was 1.24 fold enrichment (6-mer frequency, TF over GST control). For the same sequence, the binding signal (ETV2) was 1.03 fold enrichment (6-mer frequency, TF over GST control), the binding signal (ELF3) was 1.08 fold enrichment (6-mer frequency, TF over GST control) and the binding signal (CRX) was 1.36 fold enrichment (6-mer frequency, TF over GST control). For the same sequence, the binding signal (ETV1) was 1.08 fold enrichment (6-mer frequency, TF over GST control).
